Screening results as filed in PubChem.
An excerpt weighted towards active compounds, which were near 1.9% of everything screened.
14-3-3 Bad PPI: inhibitors of 14-3-3 zeta/Bad binding, primary screen, biochemical, TR-FRET, bovine 14-3-3 zeta; 14-3-3 protein zeta/delta (Bos taurus), P63103; TR-FRET 14-3-3zeta/Dy647-pBad peptide displacement, 1 h; inhibition, % at 21.7 µM; 220,000 tested, 0.71% active; AID 781, 2007;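 active means inhibition above about 70%, limit read from the data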;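 further: 0% = full 14-3-3 plus peptide FRET controls and 100% = background without 14-3-3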
Target sequence (P63103 whole entry, looked up): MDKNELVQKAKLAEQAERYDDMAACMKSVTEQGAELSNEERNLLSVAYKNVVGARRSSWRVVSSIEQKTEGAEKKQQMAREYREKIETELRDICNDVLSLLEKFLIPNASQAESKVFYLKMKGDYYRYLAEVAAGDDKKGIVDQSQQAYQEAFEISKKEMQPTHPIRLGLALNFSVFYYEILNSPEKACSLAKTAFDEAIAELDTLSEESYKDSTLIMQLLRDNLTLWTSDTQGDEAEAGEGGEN
eIF4H inh: human eIF4H binding inhibitors, primary screen, translation initiation inhibitor project, biochemical, uHTS, fluorescence polarization; Eukaryotic translation initiation factor 4H (Homo sapiens), Q15056; eIF4H fluorescence polarization binding assay; inhibition, % at 35 µM; 290,000 tested, 0.94% active;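 further: calls also rest on retests at 20 µM and on dose response follow-up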
PABP FP inh: PABP poly(A) RNA binding inhibitors, primary screen, biochemical, fluorescence polarization, uHTS. Polyadenylate-binding protein 1 (Homo sapiens), P11940. calls only at 35 µM. 290,000 tested, 1% active. AID 2014, 2009;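 further: calls also rest on retests at 20 µM and on dose response follow-up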
PABP1 MLLE inh: inhibitors of PABP1 MLLE–PAM2 peptide binding, primary screen, biochemical, fluorescence polarization, FITC-PAM2, GST-MLLE; Polyadenylate-binding protein 1 (Homo sapiens), P11940; inhibition, % at 20 µM; 360,000 tested, 0.36% active; in the data active means inhibition above about 35%, passing the limit was not always enough;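 further: plate controls were DMSO wells with GST-MLLE for no effect and wells lacking GST-MLLE protein for full effect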
eIF4E 4G PPI: eIF4E–eIF4G protein interaction inhibitors, primary screen, biochemical, uHTS, TR-FRET, eIF4GI fragment. 220,000 tested, 0.37% active. TR-FRET eIF4E-eIF4GI(517-606) binding, 2 h. inhibition, % at 21.7 µM. AID 782, 2007. Eukaryotic translation initiation factor 4E (Mus musculus) + Eukaryotic translation …;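 active means inhibition above about 30%, limit read from the data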;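 further: 0% = full FRET control wells and 100% = background wells lacking eIF4GI fragment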
Active calls of the source: *; i = inactive; ? = inconclusive; nt = not tested or not shown; + = active, no number; [ ] = another dose, or the depositor's remark. Unless noted, how the calls were made is not given here.

SMILES | 14-3-3 Bad PPI | eIF4H inh | PABP FP inh | PABP1 MLLE inh | eIF4E 4G PPI
COc1ccccc1-c1nc2s/c(=C\c3cccs3)c(=O)n2n1 | -2 | 5 | i | -1 | -24
CCOC(=O)C1=C(N)n2c(s/c(=C\c3ccco3)c2=O)=C(C(=O)OC(C)C)C1c1ccco1 (centres undefined) | -10 | ? | i | -9 | -1
COc1ccc(/C=C/C(=O)OCc2cc(=O)n3c(n2)sc2ccccc23)cc1 | 4 | -7 | i | 17 | 1
O=Cc1ccc(-c2cccc(C(=O)O)c2)o1 | 6 | 24 | i | 15 | 4
COc1ccc(-c2ccc3[nH]c4c(c3c2)CCN2C(=O)[C@@H]([C@H](C)O)[C@@H](N(C)C(=O)Nc3ccccc3)C[C@@H]42)cc1 | nt | nt | nt | -7 | nt
C=CCc1c(C)nc(SCc2nc3ccccc3c(=O)[nH]2)[nH]c1=O | -9 | -8 | i | 22 | -3
COc1ccccc1CCC(=O)N1CCN(S(=O)(=O)c2cccc(F)c2)CC1 | nt | nt | nt | -4 | nt
COc1cccc2sc(Nc3nc(-c4cc5ccccc5oc4=O)cs3)nc12 | 94*[fluorescence artefact?] | 18 | i | -45 | 18
Cn1ccc(-c2ccccc2)n1 | -4 | -6 | i | -4 | -2
CCCCOC(=O)c1cc(=O)[nH]c(=O)[nH]1 | -7 | -4 | + | -5 | 3
NC(=S)c1cnn2c(-c3cccc(C(F)(F)F)c3)ccnc12 | nt | -4 | i | 38* | nt
CC(=O)c1cc(O)c2ccccc2c1O | 66 | 13 | i | 41* | 21
C(=C\c1ccccc1)/CSc1nc2ncccc2[nH]1 | 3 | 0 | i | -4 | 1
C=CCn1c(O)c(CN2CCN(Cc3ccccc3)CC2)c(C)c(C#N)c1=O | -15 | 126* | i | 64 | -3
CN(C(=O)OC(C)(C)C)c1ccc(-c2nc3ccccc3s2)cc1 | nt | nt | nt | 0 | nt
CCOc1ccc(C2C3=C(CC(C)(C)CC3=O)N(CCCOC)C3=C2C(=O)CC(C)(C)C3)cc1OC | nt | nt | nt | -4 | nt
O=C(NNC(=O)c1ccncc1)Nc1ccc([N+](=O)[O-])cc1 | -3 | -1 | + | -8 | -2
O=S(=O)(c1ccc(Cl)cc1)c1nc(-c2ccco2)oc1N1CCOCC1 | 76* | 4 | i | 3 | 5
COc1ccc(/C=N/Nc2nnc(Cc3ccccc3)c(=O)[nH]2)cc1OC | -3 | ? | + | 1 | -3
Cc1cc(N2CCOCC2)n2nc(C)c(-c3ccccc3)c2n1 | -9 | -8 | i | 7 | 89*
CC(=O)Nc1ccc(N/C=C2/CCCC2=O)cc1 | -4 | -4 | i | -7 | -1
O=c1[nH]c2cc3ccccc3cc2nc1C(F)(F)F | -15 | 38 | i | 41* | -2
COc1ccc(CN2CCN(C(=O)c3cccs3)CC2)cc1Br | 78* | 12 | i | -4 | 19
Cc1cc2oc(C(=O)N(Cc3ccccc3)C3CCS(=O)(=O)C3)cc(=O)c2cc1Cl (centres undefined) | 88*[fluorescence artefact?] | -10 | i | -4 | 6
O=C1C2C3C=CC(C3)C2C(=O)N1CCCCN1C(=O)C2C3C=CC(C3)C2C1=O (centres undefined) | 73* | -12 | i | -1 | 46*
SMILES | 14-3-3 Bad PPI | eIF4H inh | PABP FP inh | PABP1 MLLE inh | eIF4E 4G PPI
Nc1ccccc1-c1nnc(SCc2ccccc2F)[nH]c1=O | -6 | 10 | i | -4 | 33*[fluorescence artefact?]
CC1=C(C(=O)N2CCOCC2)CC(CC(=O)NC2CCCCC2)C(=O)N1Cc1ccccc1 (centres undefined) | nt | nt | nt | 12 | nt
COc1ccc(-c2nn[nH]n2)cc1OC | 36 | -7 | i | -2 | -9
C/C(=N\NC(=O)c1cccnc1)c1ccc(OC2OCCOC2Oc2ccc(/C(C)=N/NC(=O)c3cccnc3)cc2)cc1 (centres undefined) | 87* | -19 | i | -2 | 15
COc1cccc2[nH]c3ccccc3c(=O)c12 | nt | -3 | i | 21 | nt
CN(C)CCNc1nc2sc3c(c2c(=O)n1-c1ccccc1)CCCCC3 | -7 | 5 | i | -8 | 79*
